IMPase Li inh: cell-permeable IMPase inhibitors with lithium potentiation. AID 1457. Potency, µM (highest dose often 59.4 µM), for inactives: at the highest dose activity, negative = IMPase inhibition, most hits filed as inhibitors. CHO-M1 cells, IP1 TR-FRET (IP-One), carbachol + lithium. 210,000 tested, 0.35% active; active = well fitted curve in the direction sought with a large enough effect; inconclusive = small, poorly fitted or top-dose-only effect, or another doubt; inactive = no such curve, though single readings can be large; an effect the other way counts as inactive or inconclusive;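 note: IP1 builds up when IMPase is blocked and the TR-FRET signal falls; potency is the fitted concentration of half-maximal effect; plate controls were basal vehicle for no effect and high inhibitor control for full effect; nearly all actives have a fitted effect of over 50% in size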
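Test compounds were applied to CHO-M1 cells previously cultured for 16–30 h at 2000 per well. A small lithium amount accompanied them; after 30 min at 37C, IP1 was quantified by TR-FRET.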
IMPase cell inh: membrane-permeable compound that blocks inositol monophosphatase. P97697. CHO-M1 cells, IP1 accumulation, HTRF TR-FRET ratio. inhibition (IP1 accumulation), % at 46.1 µM. 120,000 tested, under 10 active. AID 901; active = well fitted curve in the direction sought with a large enough effect in the signal ratio, not every such curve was filed as active; inconclusive = small, poorly fitted or top-dose-only effect, or a change in a side signal; inactive = no such curve, though single readings can be large or run the other way; the % refers to the signal ratio;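 note: cells stimulated with carbachol in lithium chloride buffer; plate controls were DMSO basal wells for no effect and reference inhibitor wells for full effect; higher means more IMPase inhibition seen as more IP1 and lower FRET ratio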
Target sequence (P97697 whole entry, looked up): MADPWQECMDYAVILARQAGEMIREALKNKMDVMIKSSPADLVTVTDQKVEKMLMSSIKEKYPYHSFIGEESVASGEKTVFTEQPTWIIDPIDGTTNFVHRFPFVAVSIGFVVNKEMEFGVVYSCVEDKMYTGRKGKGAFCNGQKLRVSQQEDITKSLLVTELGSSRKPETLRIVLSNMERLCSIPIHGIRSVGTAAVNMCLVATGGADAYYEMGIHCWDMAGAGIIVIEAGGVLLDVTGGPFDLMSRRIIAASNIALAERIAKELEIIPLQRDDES
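In this qHTS, compounds (final up to 46 uM) act on CHO-M1 cells that are then activated through the M1 receptor with carbachol, in pH 7.4 buffer containing 50 mM LiCl, for 30 min. IP1 accumulation is quantified by the IP-One immunoassay.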
PNC assembly inh: blocks assembly of the perinucleolar compartment. AID 2417. activity change (PNC), negative = inhibition, % at 10 µM. PC3M PTB-GFP, PNC prevalence imaging, 16 h; stronger effect = lower value. 140,000 tested, 3.1% active;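 active = readout at or below -70, meaning at least 70% loss of cells showing the perinucleolar compartment, a nuclear body marking cancer cells; inconclusive = readout between -30 and a set limit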;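 note: plate controls were DMSO wells for no effect and camptothecin positive control wells for full effect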
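Compounds are pinned in duplicate onto adhered PC3M cells stably expressing GFP-tagged PTB and incubated 16 h at 37 C. Cells are then fixed, nuclei stained with Hoechst, and PNC-positive cells counted.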
12-hLO inh: blocks human 12-lipoxygenase activity | purified 12-hLO, xylenol orange hydroperoxide absorbance | 150,000 tested, 0.12% active | Potency, µM (highest dose often 57.1 µM), for inactives: top-dose activity change, negative = inhibition, most hits filed as inhibitors | P18054; active = well fitted curve in the direction sought with a large enough effect; inconclusive = small, poorly fitted or top-dose-only effect, or another doubt; inactive = no such curve, though single readings can be large; an effect the other way counts as inactive or inconclusive; note: potency is the fitted concentration of half-maximal effect; nearly all actives have a fitted effect of over 55% in size
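150 nM 12hLO, 25 mM Hepes pH 7.0 + 0.01% Triton X-100; cpd preinc 15 min RT; 40 uM arachidonic acid, 30 min RT; Fe-XO 30 min; A573/A405 ratio as read-out.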
ALDH1A1 inh: blocks purified human ALDH1A1 activity | Potency, µM (highest dose often 75.3 µM), without a hit: at the top dose activity, negative = inhibition, usual class: inhibitors | Purified ALDH1A1, NADH fluorescence, propionaldehyde substrate | AID 1030 | 220,000 tested, 7.3% active | P00352;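 note: potency is the fitted concentration of half-maximal effect; plate controls were no enzyme wells and a reference inhibitor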
Target sequence (P00352 whole entry, looked up): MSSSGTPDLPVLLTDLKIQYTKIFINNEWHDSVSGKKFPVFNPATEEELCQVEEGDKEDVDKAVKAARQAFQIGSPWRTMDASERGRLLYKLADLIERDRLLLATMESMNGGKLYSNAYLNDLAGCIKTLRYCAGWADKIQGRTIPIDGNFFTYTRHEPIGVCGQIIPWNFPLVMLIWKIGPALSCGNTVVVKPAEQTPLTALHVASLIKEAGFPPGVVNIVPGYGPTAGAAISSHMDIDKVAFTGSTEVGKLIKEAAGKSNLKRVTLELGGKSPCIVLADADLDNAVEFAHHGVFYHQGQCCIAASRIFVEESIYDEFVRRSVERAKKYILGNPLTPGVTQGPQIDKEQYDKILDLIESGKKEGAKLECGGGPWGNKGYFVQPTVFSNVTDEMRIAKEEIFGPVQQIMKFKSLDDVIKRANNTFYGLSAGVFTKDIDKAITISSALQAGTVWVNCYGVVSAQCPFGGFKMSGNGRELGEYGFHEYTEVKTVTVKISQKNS
HPGD block: blocks human HPGD enzyme activity; purified HPGD, NADH fluorescence kinetic, PGE2 substrate; Potency, µM, for inactives: at the highest dose activity change, negative = inhibition, actives largely listed as inhibitors; 150,000 tested, 4.3% active; note: potency is the fitted concentration of half-maximal effect
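20 nM HPGD preincubated 15 min at room temperature with compound in 50 mM Tris-HCl pH 8, 0.01% Tween 20. Started with 1 mM NAD+ and 30 uM prostaglandin E2; NADH fluorescence (360/450 nm) read 5 times over 30-s intervals, last minus first.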
* = called active by the depositor; ? = inconclusive; . = not tested or not shown; ! = repeats disagree; [ ] = another dose, or the depositor's remark. This is a sample that favours compounds with a hit; in the whole collection about 11% have one here. Unless noted, calls come from the whole dose curve; as a rule, active = well fitted inhibition curve with a large enough effect (not every such curve was filed as active); inconclusive = small, poorly fitted or top-dose-only effect, or another doubt; inactive = no such curve, though single readings can be large or run the other way. Unless noted, % is set by controls: 0 for no effect and ±100 for the full control effect.

SMILES | IMPase Li inh | IMPase cell inh | PNC assembly inh | 12-hLO inh | ALDH1A1 inh | HPGD block
NC(=NCc1ccc(Cl)c(Cl)c1)NC(=O)c1nc(Cl)c(N)nc1N | 12% | 5 | . | -7% | ? | ?
COc1ccc(C(=O)CSc2nn3c(=O)c(C(C)(C)C)nnc3s2)cc1 | 6%[38.3 µM] | 0 | ? | -2% | 0.4µM* | -16%
O=C(CSc1ccc2c(c1)OCCO2)NCc1ccco1 | 12%[38.3 µM] | -5 | -10 | -18% | 14µM* | 25µM*
Cc1cc(N2CCOCC2)nc(SCc2c(Cl)cccc2Cl)n1 | 20% | . | 5 | -2% | ? | -14%
O=C(/C=C/c1ccc(Cl)cc1)NCc1cccs1 | 4% | . | ? | -2% | 1% | -19%
O=C(CCS(=O)(=O)c1cc(Br)cc2c1N(C(=O)C1CC1)CC2)N1CCN(c2cccc(C(F)(F)F)c2)CC1 | . | 9 | . | . | . | .
Cc1ccc(-c2c(C(=O)NCc3ccccc3)oc(=O)c3ccccc23)cc1 | 5% | . | ? | 1% | ? | -2%
COc1ccc2c(Cc3c4ccccc4cc4ccccc34)cncc2c1O | -9% | . | . | 2%[11.4 µM] | -9%[13.5 µM] | -8%
CN(C)S(=O)(=O)c1ccc(Cl)c(NC(=O)COC(=O)/C=C/c2ccco2)c1 | 1% | . | . | . | ? | .
O=C(c1ccc(COCC(F)(F)F)o1)N1CCCC1 | 3% | . | . | . | 1% | .
COc1ccc(N2CCc3c(C)nc4c(OC)cc(OC)cc4c32)cc1 | 23% | . | . | . | -2% | .
O=C(NCc1ccccc1)C(c1ccccc1)N(Cc1ccc2c(c1)OCO2)C(=O)Cc1cccs1 (centres undefined) | 25% | 2 | -108* | -3% | ? | -13%
COc1ccc(Cn2nnnc2CN2CCc3ccccc3C2)cc1 | 0%[38.3 µM] | 2 | -2 | -6% | 11µM* | -10%
O=c1oc2ccc3ccccc3c2cc1-c1nnc(Nc2ccccc2)s1 | . | 0 | . | . | . | .
COc1ccc(/C=C/C(=O)NCCc2ccc(S(N)(=O)=O)cc2)cc1 | 1% | . | ? | -3% | 10µM* | -7%
O=[N+]([O-])c1ccc(Sc2nnnn2-c2ccccc2)c(Cl)c1 | 33%[38.3 µM] | -4 | -2 | -15% | 3.5µM* | -12%
COc1ccc(C(=O)N2C(=S)NC(=O)/C2=C\c2ccc(C)cc2)cc1 | 10% | . | ? | -4% | ? | 28µM*
COc1ccccc1NC(=O)Nc1nnc(CC(=O)Nc2ccccc2C)s1 | 14% | . | . | . | 11% | .
CCN=C(NC#N)SCc1c(F)cccc1Cl | -2% | . | -109* | 2% | ? | -3%
CCCCOc1ccc(C(=O)N(Cc2ccc(C(C)C)cc2)C2CCS(=O)(=O)C2)cc1 (centres undefined) | . | 9 | . | . | . | .
Cc1ccc(-c2csc(N/N=C/C=C/c3ccccc3)n2)cc1 | -11%[38.3 µM] | 3 | 90 | -18% | 22µM* | -26%
COc1ccccc1C1CC(=O)Oc2cc(C)c(Cl)c(C)c21 (centres undefined) | 2% | . | . | 6%[0.00818 µM] | ? | -13%
COC(=O)c1ccccc1S(=O)(=O)N1CCc2nc(COc3ccccc3)c3c(c2C1)CO[C@@H](C)C3 | 11% | . | . | 3%[11.4 µM] | -7%[13.5 µM] | -1%
CCOc1ccccc1NC(=O)c1c(NC(=O)c2cccc(C)c2)sc2c1CCC2 | . | -3 | . | . | . | .
COc1ccc(OCC(=O)NC(=S)NNC(=O)COc2ccc(Br)cc2Cl)cc1 | -4% | . | . | . | 11µM* | .
SMILES | IMPase Li inh | IMPase cell inh | PNC assembly inh | 12-hLO inh | ALDH1A1 inh | HPGD block
O=c1[nH]n(-c2cccc3cccnc23)c(=O)c2ccccc12 | -2%[38.3 µM] | 0 | -4 | -7% | 1% | 25µM*
O=C(NCc1ccco1)c1cc(-c2cccs2)on1 | ? | 7 | 2 | -2% | 22µM* | ?
N=C1S/C(=C\c2ccco2)C(=O)N1c1nccs1 | 2% | . | . | . | 10µM* | .
CCOC(=O)c1nc(Nc2ccc(C(=O)OC(C)C)cc2)c2ccccc2n1 | . | -6 | . | . | . | .
CCCc1cc(=O)[nH]c(SCC(=O)CSc2nc(CCC)cc(=O)[nH]2)n1 | 4%[38.3 µM] | -11 | -21 | -12% | 14µM* | -11%
COC(=O)c1ccc(NC(=O)CSc2nccn2CCc2ccccc2)cc1 | 46%[38.3 µM] | -2 | -17 | 8% | 20µM* | -23%
Cc1ccc(SCC(=O)N2c3ccccc3Sc3ccccc32)cc1 | 24%[38.3 µM] | 14 | 13 | -5% | 3.5µM* | -22%
O=C(NNC1=NCCCCC1)c1ccccc1 | 4%[38.3 µM] | 2 | 17 | 0% | 6% | 14µM*
COC(=O)c1cccnc1 | -3% | . | . | -3%[0.00818 µM] | ? | -8%
CC(=O)N1CCC[C@@]2(CCN(Cc3cc(C(F)(F)F)cc(C(F)(F)F)c3)C2)C1 | 1% | . | . | -6% | 1% | -4%
CCOc1ccc2sc(NS(=O)(=O)c3ccc(OC)c(OC)c3)nc2c1 | 1%[38.3 µM] | 9 | 36 | -5% | ? | 16µM*
CCC1OC(=O)C[C@H](O)C(C)[C@@H](O[C@@H]2OC(C)C(O)C(N(C)C)C2O)C(CCN2CC(C)CC(C)C2)CC(C)C(=O)/C=C/C(C)=C\[C@@H]1COC1OC(C)C(O)C(OC)C1OC (some centres undefined) | 22% | . | . | 14% | 7% | -8%
CCOC(=O)c1ccc(-n2c(CCC(=O)O)ccc2-c2ccc(Br)cc2)cc1 | . | 23 | . | . | . | .
CCn1c(SCC(=O)N2CCCc3ccccc32)nnc1-c1ccco1 | -9%[38.3 µM] | -5 | -9 | 3% | 22µM* | -11%
CCOC(=O)CSc1nc2cc3c(cc2cc1C#N)OCO3 | 0%[38.3 µM] | 7 | -127* | -9% | -2% | -12%
Cc1cccc(NC(=O)Cn2c(=O)n(CCCS(=O)(=O)C3CCCCC3)c(=O)c3ccccc32)c1 | . | 4 | . | . | . | .
Cc1ccc(SCCNC(=O)c2cccc([N+](=O)[O-])c2C)cc1 | 5%[38.3 µM] | 6 | 17 | -7% | ? | 25µM*

Bioassay records (PubChem BioAssay)
